Targets with a hit are over-represented here; the source holds about 7,900 in all. About 0.6% of all pairs of compound and target were hits.
The targets below were run with C[C@H](Nc1ncnc2nc[nH]c12)c1cc2cccc(Cl)c2c(=O)n1-c1ccccc1 [duvelisib] (assay: log2 fold change, soluble protein after heating vs DMSO (PISA); higher = thermal stabilisation; K562 cells, 10 uM, 30 min; active = over 0.2 and 3.5 SD of the protein, either way, in both replicates (recomputed)).
How it was run: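 Thermal stability values are relative to control samples and come from duplicates. They are expressed as log2 fold changes. For measurement, K562 cells (2×10^6 cells/mL) received 10 μM compound for 30 min, and aliquots were heated for 3 min over 48°C-58°C, pooled, and extracted at 4°C in PBS with 0.5% NP-40. Soluble protein, the supernatant after 21,000xg for 90 min, was quantified by TMTpro 16plex LC-MS/MS with equalised channel sums.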

Chain of UniProt P49585 (P49585 whole entry, looked up): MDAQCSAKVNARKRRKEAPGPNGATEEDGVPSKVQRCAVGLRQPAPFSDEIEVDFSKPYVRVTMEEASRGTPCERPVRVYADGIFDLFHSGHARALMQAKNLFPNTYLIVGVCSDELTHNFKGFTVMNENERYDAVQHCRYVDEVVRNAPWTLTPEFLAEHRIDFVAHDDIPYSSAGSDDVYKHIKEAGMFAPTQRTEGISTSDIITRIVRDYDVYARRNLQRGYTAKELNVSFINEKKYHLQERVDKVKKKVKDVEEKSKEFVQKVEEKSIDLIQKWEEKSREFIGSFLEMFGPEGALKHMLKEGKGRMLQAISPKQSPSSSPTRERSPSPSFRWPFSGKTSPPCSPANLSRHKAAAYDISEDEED
Chain of UniProt O00233 (O00233 whole entry, looked up): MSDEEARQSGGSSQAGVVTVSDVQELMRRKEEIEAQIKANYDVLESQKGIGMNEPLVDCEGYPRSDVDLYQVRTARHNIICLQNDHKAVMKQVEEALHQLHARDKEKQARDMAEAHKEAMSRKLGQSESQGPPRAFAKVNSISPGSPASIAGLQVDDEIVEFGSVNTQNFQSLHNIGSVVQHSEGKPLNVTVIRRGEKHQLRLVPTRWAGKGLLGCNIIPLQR
Chain of UniProt P43686 (P43686 whole entry, looked up): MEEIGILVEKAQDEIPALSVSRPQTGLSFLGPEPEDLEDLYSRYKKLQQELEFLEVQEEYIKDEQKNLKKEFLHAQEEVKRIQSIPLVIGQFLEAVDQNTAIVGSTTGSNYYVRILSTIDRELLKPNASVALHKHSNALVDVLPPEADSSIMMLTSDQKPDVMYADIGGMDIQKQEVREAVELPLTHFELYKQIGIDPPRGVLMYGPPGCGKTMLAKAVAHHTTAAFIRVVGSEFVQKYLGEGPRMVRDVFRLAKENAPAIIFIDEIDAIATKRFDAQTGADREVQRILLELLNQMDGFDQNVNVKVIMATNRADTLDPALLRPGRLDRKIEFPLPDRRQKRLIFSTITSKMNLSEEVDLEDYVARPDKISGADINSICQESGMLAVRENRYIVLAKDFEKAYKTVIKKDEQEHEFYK
Chain of UniProt Q9H3S7 (Q9H3S7 whole entry, looked up): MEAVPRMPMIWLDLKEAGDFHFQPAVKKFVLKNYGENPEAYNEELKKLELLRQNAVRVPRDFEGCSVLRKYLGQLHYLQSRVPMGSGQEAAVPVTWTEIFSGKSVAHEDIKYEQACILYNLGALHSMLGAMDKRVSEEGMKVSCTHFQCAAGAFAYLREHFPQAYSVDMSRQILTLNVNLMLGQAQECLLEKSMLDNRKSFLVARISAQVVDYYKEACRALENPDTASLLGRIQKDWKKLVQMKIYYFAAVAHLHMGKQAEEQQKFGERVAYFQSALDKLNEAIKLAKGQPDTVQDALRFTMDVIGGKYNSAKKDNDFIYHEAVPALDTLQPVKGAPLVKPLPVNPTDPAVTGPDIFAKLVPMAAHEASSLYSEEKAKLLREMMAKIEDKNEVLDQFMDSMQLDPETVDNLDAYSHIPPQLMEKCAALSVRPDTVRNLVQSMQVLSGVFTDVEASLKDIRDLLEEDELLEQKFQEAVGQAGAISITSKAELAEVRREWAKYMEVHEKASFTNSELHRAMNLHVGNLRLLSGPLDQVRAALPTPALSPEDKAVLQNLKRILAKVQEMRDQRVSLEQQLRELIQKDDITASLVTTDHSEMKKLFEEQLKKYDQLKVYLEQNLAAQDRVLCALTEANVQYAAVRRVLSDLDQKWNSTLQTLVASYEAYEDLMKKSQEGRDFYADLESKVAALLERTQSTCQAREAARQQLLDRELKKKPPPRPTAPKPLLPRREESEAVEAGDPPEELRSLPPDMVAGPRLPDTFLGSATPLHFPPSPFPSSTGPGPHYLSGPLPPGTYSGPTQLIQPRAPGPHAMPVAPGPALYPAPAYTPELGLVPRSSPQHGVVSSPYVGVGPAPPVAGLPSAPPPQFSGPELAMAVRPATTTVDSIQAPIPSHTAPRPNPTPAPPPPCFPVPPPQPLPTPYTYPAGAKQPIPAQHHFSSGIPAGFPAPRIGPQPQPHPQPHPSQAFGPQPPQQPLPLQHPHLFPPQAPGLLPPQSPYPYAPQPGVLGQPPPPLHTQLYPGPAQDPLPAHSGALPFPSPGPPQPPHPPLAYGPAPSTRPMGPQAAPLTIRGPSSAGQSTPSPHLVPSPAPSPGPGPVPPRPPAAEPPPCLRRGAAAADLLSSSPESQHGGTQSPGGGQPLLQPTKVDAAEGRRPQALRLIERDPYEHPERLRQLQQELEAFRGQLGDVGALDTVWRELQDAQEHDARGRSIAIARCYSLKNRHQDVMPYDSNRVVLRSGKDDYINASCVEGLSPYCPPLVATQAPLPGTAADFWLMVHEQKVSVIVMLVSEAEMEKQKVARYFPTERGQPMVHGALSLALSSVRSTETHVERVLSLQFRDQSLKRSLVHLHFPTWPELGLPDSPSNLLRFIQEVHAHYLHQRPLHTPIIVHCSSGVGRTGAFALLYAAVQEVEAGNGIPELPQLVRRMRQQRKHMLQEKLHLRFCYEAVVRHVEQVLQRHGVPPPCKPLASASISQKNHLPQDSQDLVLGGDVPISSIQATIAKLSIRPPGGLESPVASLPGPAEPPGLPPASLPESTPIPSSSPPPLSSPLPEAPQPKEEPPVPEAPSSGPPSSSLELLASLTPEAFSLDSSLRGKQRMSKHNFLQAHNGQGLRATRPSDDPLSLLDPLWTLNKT
Chain of UniProt Q96AD5 (Q96AD5 whole entry, looked up): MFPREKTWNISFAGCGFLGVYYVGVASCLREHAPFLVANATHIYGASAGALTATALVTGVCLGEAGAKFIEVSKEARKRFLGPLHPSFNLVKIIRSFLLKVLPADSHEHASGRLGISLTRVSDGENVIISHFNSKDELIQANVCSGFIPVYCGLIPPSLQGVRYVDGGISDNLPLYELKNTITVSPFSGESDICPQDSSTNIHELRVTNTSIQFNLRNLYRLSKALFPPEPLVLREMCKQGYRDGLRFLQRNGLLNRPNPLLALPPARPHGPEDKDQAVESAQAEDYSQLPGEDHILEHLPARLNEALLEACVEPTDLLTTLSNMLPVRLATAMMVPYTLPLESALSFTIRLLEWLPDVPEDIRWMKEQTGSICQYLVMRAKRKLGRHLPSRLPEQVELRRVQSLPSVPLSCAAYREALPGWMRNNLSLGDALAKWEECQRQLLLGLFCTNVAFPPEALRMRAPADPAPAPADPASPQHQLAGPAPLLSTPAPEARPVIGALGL
Chain of UniProt Q99460 (Q99460 whole entry, looked up): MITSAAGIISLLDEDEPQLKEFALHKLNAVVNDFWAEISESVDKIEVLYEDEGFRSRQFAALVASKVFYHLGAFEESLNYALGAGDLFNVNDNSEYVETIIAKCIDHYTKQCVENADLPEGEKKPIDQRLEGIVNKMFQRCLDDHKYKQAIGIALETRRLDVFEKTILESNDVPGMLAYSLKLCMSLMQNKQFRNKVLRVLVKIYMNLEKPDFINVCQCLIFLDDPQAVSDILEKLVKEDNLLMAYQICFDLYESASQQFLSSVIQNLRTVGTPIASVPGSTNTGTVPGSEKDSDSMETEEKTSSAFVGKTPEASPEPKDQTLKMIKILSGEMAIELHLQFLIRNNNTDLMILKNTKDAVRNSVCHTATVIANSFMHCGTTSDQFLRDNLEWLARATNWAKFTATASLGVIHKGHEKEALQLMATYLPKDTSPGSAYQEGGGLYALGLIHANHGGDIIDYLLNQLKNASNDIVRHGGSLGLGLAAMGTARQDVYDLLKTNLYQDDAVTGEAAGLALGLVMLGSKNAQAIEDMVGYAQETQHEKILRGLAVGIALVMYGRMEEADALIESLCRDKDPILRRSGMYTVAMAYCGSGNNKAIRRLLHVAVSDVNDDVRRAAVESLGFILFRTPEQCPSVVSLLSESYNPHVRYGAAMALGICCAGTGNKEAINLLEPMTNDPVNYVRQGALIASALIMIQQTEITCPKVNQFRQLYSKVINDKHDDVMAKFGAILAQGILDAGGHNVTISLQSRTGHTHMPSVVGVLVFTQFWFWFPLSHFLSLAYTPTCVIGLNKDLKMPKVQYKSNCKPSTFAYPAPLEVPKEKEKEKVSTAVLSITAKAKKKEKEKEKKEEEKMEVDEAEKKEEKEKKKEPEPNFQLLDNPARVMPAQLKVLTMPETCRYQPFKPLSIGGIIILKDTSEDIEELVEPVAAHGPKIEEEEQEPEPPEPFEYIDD
Chain of UniProt P27986 (P27986 whole entry, looked up): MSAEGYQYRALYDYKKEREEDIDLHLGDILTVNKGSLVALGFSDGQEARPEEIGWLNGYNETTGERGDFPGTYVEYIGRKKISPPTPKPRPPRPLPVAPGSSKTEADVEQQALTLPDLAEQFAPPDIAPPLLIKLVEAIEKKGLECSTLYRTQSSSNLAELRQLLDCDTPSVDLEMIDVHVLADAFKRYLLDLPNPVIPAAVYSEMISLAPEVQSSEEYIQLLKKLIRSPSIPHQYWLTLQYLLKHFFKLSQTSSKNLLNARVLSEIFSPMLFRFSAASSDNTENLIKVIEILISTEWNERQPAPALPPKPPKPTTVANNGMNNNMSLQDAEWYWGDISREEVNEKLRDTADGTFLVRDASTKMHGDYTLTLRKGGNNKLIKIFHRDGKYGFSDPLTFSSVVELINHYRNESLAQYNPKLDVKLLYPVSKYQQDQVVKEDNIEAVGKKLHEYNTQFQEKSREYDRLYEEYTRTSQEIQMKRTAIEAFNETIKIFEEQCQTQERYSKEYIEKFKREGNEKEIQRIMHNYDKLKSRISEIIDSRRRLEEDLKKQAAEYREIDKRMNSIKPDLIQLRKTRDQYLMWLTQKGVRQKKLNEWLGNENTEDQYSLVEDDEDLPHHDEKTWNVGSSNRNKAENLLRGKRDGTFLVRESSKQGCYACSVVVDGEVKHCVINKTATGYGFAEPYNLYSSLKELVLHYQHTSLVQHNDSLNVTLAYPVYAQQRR
Chain of UniProt Q6EEV4 (Q6EEV4 whole entry, looked up): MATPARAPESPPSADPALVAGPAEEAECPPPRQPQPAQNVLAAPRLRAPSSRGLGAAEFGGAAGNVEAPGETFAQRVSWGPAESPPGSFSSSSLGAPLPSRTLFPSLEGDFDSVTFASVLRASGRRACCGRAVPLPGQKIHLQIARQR

log2 fold change, active:
PIK3R1 (UniProt P27986) 0.232

log2 fold change, inactive:
PELP1 (UniProt Q8IZL8) -0.055
PDE2A (UniProt O00408) 0.034
PSMD1 (UniProt Q99460) -0.081
POLR2M (UniProt Q6EEV4) -0.024
POGLUT1 (UniProt Q8NBL1) -0.021
PTP4A2 (UniProt Q12974) -0.057
PNN (UniProt Q9H307) 0.034
PRPF40A (UniProt O75400) 0.018
PIKFYVE (UniProt Q9Y2I7) 0.005
PCYT1A (UniProt P49585) 0.081
PRPF4B (UniProt Q13523) -0.081
PNPLA2 (UniProt Q96AD5) 0.156
PARP1 (UniProt P09874) 0.102
PDIK1L (UniProt Q8N165) 0.086
PTPN23 (UniProt Q9H3S7) 0.116
PPP1R14A (UniProt Q96A00) 0.06
PKM isoform 2 (UniProt P14618) -0.001
PSMC4 (UniProt P43686) -0.076
PHAX (UniProt Q9H814) 0.07
POLR2K (UniProt P53803) 0.154
PLSCR1 (UniProt O15162) 0.037
PSMD9 (UniProt O00233) 0.038
